For 9 compounds, growth results are on record in PubChem BioAssay (NCI).

This is part of a sample that, as a whole, favours compounds with a hit. Of some 83,000 tested, about 20% had one in any assay.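 A percent growth of 40 corresponds to 60% growth inhibition; 0 means no net growth; -100 means all cells died. Active threshold: below 10.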 Values without a mark were called inactive. Activity calls are given as the source filed them.

Some test systems named below: SR leukemia; RPMI-8226 leukemia; OVCAR-8 ovarian; OVCAR-5 ovarian; SK-OV-3 ovarian; IGROV1 ovarian; OVCAR-3 ovarian; HS 578T breast; NCI/ADR-RES ovarian; T-47D breast; BT-549 breast; MDA-MB-435 melanoma; SW-620 colon; MCF7 breast; HCT-116 colon; HCC-2998 colon; KM12 colon; OVCAR-4 ovarian.
What all share (test): NCI-60 one-dose screen, 48 h (100 = growth as untreated, 0 = no growth, -100 = all killed)
What all share (conditions): 10 µM unless noted

Consider `CC1=CC(=O)N(c2cccc3c(N4C(=O)C=C(C)C4=O)cccc23)C1=O`, for which the growth in the test on SR leukemia is -21.1% (active); with RPMI-8226 leukemia, 21.5%; with OVCAR-8 ovarian it was 80.3%; in the test on OVCAR-5 ovarian it was 109%; in the test on SK-OV-3 ovarian, 108%; in the test on IGROV1 ovarian, 76.3%. Moreover, the growth in the test with OVCAR-3 ovarian was -16.2% (active); with HS 578T breast it was 110%; in the test on NCI/ADR-RES ovarian it was 78.3%; with T-47D breast, 30.1%; with BT-549 breast, 99.7%; in the test on MDA-MB-435 melanoma it was 80.6%. The growth in the test on SW-620 colon is 14.3%; in the test with MCF7 breast, 57.7%; in the test with HCT-116 colon, 17.8%; in the test on HCC-2998 colon, 105%; in the test on KM12 colon it was 106%.
In the case of `CC1(C)C=CC[C@]2(C)[C@H]3CC[C@@H]4[C@H]5[C@H](C(=O)/C=C/c6cccnc6)CC[C@]5(CO)CC[C@@]4(C)[C@]3(C)CC[C@@H]12`, the growth is -26.9% (active) in the test on SR leukemia; -18.5% (active) in the test on RPMI-8226 leukemia; -11.7% (active) with OVCAR-8 ovarian; -74.3% (active) in the test on OVCAR-5 ovarian; -46.6% (active) in the test on SK-OV-3 ovarian; -54.5% (active) in the test with IGROV1 ovarian. Besides, the growth with OVCAR-3 ovarian is -94.6% (active); in the test with HS 578T breast it was -42.9% (active); in the test on NCI/ADR-RES ovarian it was -32.2% (active); in the test on T-47D breast it was -74.5% (active); with BT-549 breast, -81% (active); with MDA-MB-435 melanoma, -57.1% (active). The growth is -59% (active) in the test with SW-620 colon; -21.8% (active) in the test on MCF7 breast; -88.6% (active) in the test with HCT-116 colon; -66.8% (active) with HCC-2998 colon; -80.7% (active) in the test on KM12 colon.
In the case of `CC(=O)O[C@H]1CC[C@@]2(C)[C@@H](CC[C@@H]3[C@@H]2CC(=O)[C@@]2(C)[C@H]3C[C@@H](C3CCCC3=O)[C@@H]2C(C)=O)C1` (some centres not stated), the growth in the test on SR leukemia was 87.9%; in the test with RPMI-8226 leukemia it was 91.2%; with OVCAR-8 ovarian, 98.9%; in the test on OVCAR-5 ovarian, 107%; in the test on SK-OV-3 ovarian, 107%; with IGROV1 ovarian it was 98.1%. In addition, the growth in the test with OVCAR-3 ovarian was 115%; in the test with HS 578T breast it was 108%; in the test with NCI/ADR-RES ovarian, 104%; with T-47D breast, 91.1%; in the test on BT-549 breast, 103%; with MDA-MB-435 melanoma it was 118%. For the same compound, the growth is 111% with SW-620 colon; 98.2% with MCF7 breast; 90.1% with HCT-116 colon; 107% with HCC-2998 colon; 106% in the test with KM12 colon.
Regarding `Fc1cccc(-c2[nH]nc3nc(Nc4cccnc4)sc23)c1`, the growth with SR leukemia is 15%; in the test on RPMI-8226 leukemia it was 27.2%; in the test with OVCAR-8 ovarian, 54%; with OVCAR-5 ovarian, 86.9%; in the test with SK-OV-3 ovarian it was 41%; in the test on IGROV1 ovarian, 51.4%. The growth in the test on OVCAR-3 ovarian was -18.3% (active); with HS 578T breast it was 69.4%; in the test on NCI/ADR-RES ovarian it was 21.6%; with T-47D breast, 50.8%; in the test on BT-549 breast it was 60.6%; with MDA-MB-435 melanoma, -8.7% (active). The growth is 41.6% in the test on SW-620 colon; 29.3% in the test with MCF7 breast; 35% with HCT-116 colon; 70.2% in the test on HCC-2998 colon; 22.8% in the test with KM12 colon.
For `COc1cc2[nH]c(C(=O)c3cc(OC)c(OC)c(OC)c3)c(N)c2cc1C#CCO`, the growth with SR leukemia is 0.173% (active); in the test with RPMI-8226 leukemia, 26.8%; in the test with OVCAR-8 ovarian it was 31.7%; with OVCAR-5 ovarian, 15.9%; in the test on SK-OV-3 ovarian, 18.3%; with IGROV1 ovarian, 22.9%. Further, the growth in the test on OVCAR-3 ovarian was -17.8% (active); with HS 578T breast, 19.8%; with NCI/ADR-RES ovarian, 37.8%; in the test on T-47D breast, 56%; in the test with BT-549 breast it was 54%; in the test with MDA-MB-435 melanoma it was -27.1% (active). Moreover, the growth in the test with SW-620 colon is 16.9%; in the test with MCF7 breast, 10.1%; in the test with HCT-116 colon, 10%; in the test with HCC-2998 colon it was 13.5%; in the test on KM12 colon, 10.8%.
Turning to `CC(=O)O[C@H]1CC[C@@]2(C)C(=CC[C@@H]3[C@@H]2CC[C@]2(C)C(=O)N(O)C(=O)C[C@@H]32)C1`, the growth in the test with SR leukemia was 74.8%; in the test on RPMI-8226 leukemia it was 52.8%; with OVCAR-8 ovarian it was 101%; in the test with OVCAR-5 ovarian, 98.9%; with SK-OV-3 ovarian, 93.2%; in the test with IGROV1 ovarian it was 83.3%. Also, the growth with OVCAR-3 ovarian is 102%; in the test with HS 578T breast it was 106%; with NCI/ADR-RES ovarian, 100%; in the test with T-47D breast, 87.1%; in the test on BT-549 breast, 91.9%; in the test with MDA-MB-435 melanoma it was 104%. Besides, the growth with SW-620 colon was 72.6%; with MCF7 breast, 76%; in the test on HCT-116 colon, 76.3%; in the test with HCC-2998 colon it was 78.1%; in the test on KM12 colon it was 71.8%.
`COC(=O)[C@]12CC[C@@H](C)[C@H](C)[C@@H]1C1=CC[C@@H]3[C@@]4(C)C=C(O)C(=O)C(C)=C4CC[C@@]3(C)[C@]1(C)CC2`: the growth was 20.4% in the test on SR leukemia; 1.56% (active) in the test with RPMI-8226 leukemia; 37.9% in the test with OVCAR-8 ovarian; 64.5% in the test on OVCAR-5 ovarian; 61.7% in the test with SK-OV-3 ovarian; 53.6% with IGROV1 ovarian. Further, the growth in the test on OVCAR-3 ovarian is 28.5%; in the test with HS 578T breast, 33.2%; in the test with NCI/ADR-RES ovarian it was 38.8%; with T-47D breast, 5.51% (active); in the test on BT-549 breast it was 69.1%; in the test with MDA-MB-435 melanoma, 49%. Besides, the growth is 27.9% in the test on SW-620 colon; 17.2% in the test on MCF7 breast; 18.1% with HCT-116 colon; 9.96% (active) in the test on HCC-2998 colon; 30.3% in the test on KM12 colon.
As to `N=C(N)N=Nc1ccc(O)cc1`, the growth is 35.6% [100 µM] in the test with SR leukemia; 65.7% [100 µM] in the test with RPMI-8226 leukemia; 36.7% [100 µM] in the test with OVCAR-8 ovarian; 116% [100 µM] in the test on OVCAR-5 ovarian; 68.9% [100 µM] in the test with OVCAR-4 ovarian; 85% [100 µM] in the test with IGROV1 ovarian. The growth in the test with OVCAR-3 ovarian was 68.3% [100 µM]; in the test on HS 578T breast, 60% [100 µM]; with T-47D breast, 98.8% [100 µM]; with BT-549 breast it was 19.3% [100 µM]; with MDA-MB-435 melanoma, 80.4% [100 µM]; with SW-620 colon, 58.9% [100 µM]. For the same compound, the growth with MCF7 breast is 9.71% [100 µM] (active); with HCT-116 colon, 48% [100 µM]; in the test on HCC-2998 colon, 54.6% [100 µM]; in the test with KM12 colon it was 89.7% [100 µM].
As to `Fc1ccc(Nc2nnc(-c3ccc(Cl)cc3)o2)cc1`, the growth in the test with SR leukemia was 90.8%; in the test with RPMI-8226 leukemia, 99.8%; with OVCAR-8 ovarian, 86.7%; with OVCAR-5 ovarian it was 98.3%; in the test on SK-OV-3 ovarian, 77.4%; with IGROV1 ovarian, 90.2%. Also, the growth in the test with OVCAR-3 ovarian is 110%; in the test on HS 578T breast, 107%; in the test with NCI/ADR-RES ovarian, 99%; in the test on T-47D breast, 66.2%; with BT-549 breast it was 99%; in the test with MDA-MB-435 melanoma, 111%. For the same compound, the growth is 105% in the test on SW-620 colon; 75.4% with MCF7 breast; 85.1% with HCT-116 colon; 98.9% in the test with HCC-2998 colon; 97.8% in the test with KM12 colon.
